# Data taken from the supplement of paper PMC10681739.
# What was measured:
# ETS1 [1] = target: T1, ETS1 (UniProt P14921); assay: ETS1 binding intensity (PBM fluorescence), ETS1 alone (arbitrary fluorescence units); higher = stronger binding; conditions: ETS1 concentration 1 nM; RUNX1 concentration 0 nM
# T1 sequence: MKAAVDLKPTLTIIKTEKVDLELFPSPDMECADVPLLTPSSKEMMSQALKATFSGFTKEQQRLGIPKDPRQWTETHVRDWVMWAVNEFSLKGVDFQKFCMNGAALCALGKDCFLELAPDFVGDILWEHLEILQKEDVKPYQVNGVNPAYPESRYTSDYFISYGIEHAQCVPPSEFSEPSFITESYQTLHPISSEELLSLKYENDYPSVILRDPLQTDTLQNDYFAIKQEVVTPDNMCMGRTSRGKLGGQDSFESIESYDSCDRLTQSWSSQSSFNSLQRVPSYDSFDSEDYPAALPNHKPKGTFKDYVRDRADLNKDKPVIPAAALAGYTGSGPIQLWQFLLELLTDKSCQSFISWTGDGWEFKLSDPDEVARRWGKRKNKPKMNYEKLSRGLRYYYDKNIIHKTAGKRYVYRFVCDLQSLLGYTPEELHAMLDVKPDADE
# RUNX1 [2] = target: RUNX1 (UniProt Q01196); assay: RUNX1 binding intensity (PBM fluorescence), RUNX1 alone (arbitrary fluorescence units); higher = stronger binding; conditions: RUNX1 concentration 2 nM; ETS1 concentration 0 nM
# Experimental: (§1)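 Cooperative gcPBM on 36-bp genomic probes with neighbouring ETS1 and RUNX1 sites. Recombinant human RUNX1 (2 nM) was incubated alone or with ETS1 (25 nM) and detected with anti-RUNX1 antibody plus Alexa488 secondary. Values are medians over 4 replicate spots; the RUNX1+ETS1 data were normalised to the RUNX1-only data. The probes sit in constant array flanks that are not printed.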
# ETS1 [3] = target: T1, ETS1; assay: ETS1 binding intensity (PBM fluorescence) in presence of RUNX1, normalised to ETS1-only experiment (arbitrary fluorescence units); higher = stronger binding; conditions: ETS1 concentration 1 nM; RUNX1 concentration 25 nM
# RUNX1 [4] = target: RUNX1 (UniProt Q01196); assay: RUNX1 binding intensity (PBM fluorescence) in presence of ETS1, normalised to RUNX1-only experiment (arbitrary fluorescence units); higher = stronger binding; conditions: RUNX1 concentration 2 nM; ETS1 concentration 25 nM
# Experimental: as §1
# 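Wherever RUNX1 binding intensity (PBM fluorescence) in presence of ETS1, normalised to RUNX1-only experiment is given: Full-length recombinant human ETS1 or RUNX1 bound to double-stranded 36-bp genomic probes on microarrays, detected by protein-specific primary antibody and Alexa488 secondary, spot fluorescence as median of four replicate spots.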
# 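Wherever RUNX1 binding intensity (PBM fluorescence), RUNX1 alone is given: Full-length recombinant human RUNX1 bound to double-stranded 36-bp genomic probes on a high-density microarray, scored as Alexa488 fluorescence per spot via anti-RUNX1 antibody, median of four replicate spots.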
# RUNX1, sequence (Q01196 whole entry): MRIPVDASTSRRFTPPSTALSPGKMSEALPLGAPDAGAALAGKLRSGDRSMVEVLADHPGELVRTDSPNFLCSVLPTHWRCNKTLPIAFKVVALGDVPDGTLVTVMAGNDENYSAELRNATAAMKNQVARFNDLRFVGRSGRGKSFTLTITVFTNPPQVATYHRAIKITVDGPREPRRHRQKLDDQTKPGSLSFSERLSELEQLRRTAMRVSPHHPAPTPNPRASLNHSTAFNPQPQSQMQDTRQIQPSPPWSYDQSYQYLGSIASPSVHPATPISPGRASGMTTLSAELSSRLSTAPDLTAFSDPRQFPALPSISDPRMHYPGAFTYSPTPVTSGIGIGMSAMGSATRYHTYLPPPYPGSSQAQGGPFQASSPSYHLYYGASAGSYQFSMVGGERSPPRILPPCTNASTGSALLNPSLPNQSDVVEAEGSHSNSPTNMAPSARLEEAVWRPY
Sequence,ETS1 binding intensity (ETS1 [1]),RUNX1 binding intensity (RUNX1 [2]),ETS1 binding intensity (ETS1 [3]),RUNX1 binding intensity (RUNX1 [4])
GAAATTTCCGCTTTCTTTCTGCAGCAGGAACCGCGG,2670,849,2590,2550
AACTTCCGAGGGAACTAACTGGTTTTAACCACATTG,367,886,923,1190
CTGCTTCCGGCCCCGGGGTTCGCTACCCCACAATCC,1210,981,1240,2530
CTGCAGATGCATTTCCTTTTTGTGGTAGCAAGCGTG,570,805,932,1470
GGCAACCGGCCCCGGAAGTTGCGGCAGGTGCGTCCA,5780,685,8090,1640
GACCCGGCCCGCCCCTTCCGGCCGCAGCGCGGGGCA,704,952,817,1490
GCGCACTTCCGGGCTGGTGAACGCGGTGACGTCACC,1250,804,1210,1720
GGGCTCCCAGAAGGATGTGGTTTCTGAGTACGTTGG,582,906,3520,1260
AAAGAGGAAATCACATACCCGAAAACCACATGCACA,513,944,1050,1200
TCTGGAGAAGCAGGATGTGGTTTGCAAGAGGCTTGC,4750,774,16700,4750
TGCCTCACCTCACATCCGTTTGTGGCTGCCGAGTGC,1090,950,1310,1880
CCATTTCCGCGCACGTCTGCAGATGCGGTAGTCGAT,413,853,463,1830
AGTGGCAGTGCAGGAAGTGGTTTGTCTGGTACAATC,3750,788,6800,1590
CGTACGCGCACTTCCGGTCTTTGTGGCTTGCAGCTC,18000,853,34400,2610
CCAAGTGTAAAACGGAAGCTCAACCACGAATCTTAC,1510,800,2960,1100
CATGACGAAGGGGAAGGATGTGGTTTGAGGGCAGCA,774,847,8460,1310
CGAAGCCGGAAATGCTGAGTGTGCGGGGCCGAACGT,4230,694,4980,1220
CCTACACTTCCCAGAGAACCTAGCGGTTACGCCAAC,401,1340,505,1560
AACAGAGACCCGGAAGTTGTGGGACGAAGCCAGGAC,4960,810,6420,1260
CACCTGCGGAAGTCACAGGGAAGCCACAGAGAGATG,849,766,1160,1080

Sequence,ETS1 binding intensity (ETS1 [1]),RUNX1 binding intensity (RUNX1 [2]),ETS1 binding intensity (ETS1 [3]),RUNX1 binding intensity (RUNX1 [4])
CTTTGCTGCCGCCTTCCTGTGCGGGGCCGTGGCGGC,493,720,389,1020
TATATGCACAGGAAGTCCCTTACAACCCACTCTGTT,3900,869,3840,1130
GAGTACAGGAAATGCAAAGTAAAACCACAGTGAGAT,1460,904,4550,1850
CTGCCTGGCACAGGATGTGGTCATTTGTGCTGAGGA,5880,730,17900,4420
GCCACTATTTCCTGCCTTCTGCGGCTGAGAGTCCCA,981,1220,997,3520
CCGTACTTCCGCTTTACTCAGATTTTGGACCGCGGG,1810,1490,1780,3640
ACAAAACAAACACATCCCCCAAACCGCCAAACTACA,606,1310,627,1300
AGGTTCCGGCGAAAGTGACCGAAAGTAACCGCCGGG,351,670,518,967
GTACGACAGCGGGTTCCGGTGACCACGAAGGCGGCA,404,938,467,1180
GGACTTCCTGAACTGGGAGGTCACCGACCACAACCT,354,831,671,1740
CTGCCCAGCCACTTCCTGCCCAACCACAGACTGACA,2210,1420,4910,6000
AGCCTTAATTACCCGGAAGTGCGGTCCCAGGGACTT,8970,768,12200,1710
CACTTCCTGCCCTCTTCCACTTTCAAAACCACATCA,869,4540,1850,9880
GCACCCGGCACTACTTCCCGACCCGCATCCCCCGCC,689,1260,683,1320
CTAAGCAGAGGCCGGAAGCGGTGGTTTTTAGCGGCT,10200,677,20400,2090
GCTTGTCTTCCGGTTTCGTCGCCGCCGCAGGCGCAC,1730,840,1880,1780
TGCAGCTATGGCCGGAAGCCTGTGGGTGTGGGAGGA,4180,726,4580,906
TCCCTAAGTCACATCCTGTGGGCAAAGGCCCTAGCA,880,769,935,1570
TATTCATGACATCCTGTCGGGCTTGTGGGCTGCGTA,1020,704,1590,1430
TGGGCTTTGCAGGAAGCTGTGGTTCACCTACAGCCT,1160,692,2110,866
